Test results taken from PubChem BioAssay AID2685 (National Center for Advancing Translational Sciences (NCATS), 2010).
Out of some 320,000 compounds screened, about 2,100 (0.66%) were called active. Roughly 53% stayed inconclusive and do not appear here. Calls come from the whole dose curve; as a rule, active = well fitted inhibition curve with a large enough effect in the signal ratio, with a control signal flat (not every such curve was filed as active); inconclusive = small, poorly fitted or top-dose-only effect, or effect the other way, or a change in a side signal; inactive = flat fitted curve, though single readings scatter; the % refers to the signal ratio. Shown is part of a subset that was picked to be rich in actives.

Test: qHTS Assay for Lipid Storage Modulators in Drosophila S3 Cells;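 for cell number change: cells counted by Cell Tracker Red CMTPX staining in the red channel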; for lipid storage change, negative = inhibition: % is set by controls: 0 for no effect and ±100 for the full control effect
Details: BODIPY lipid droplet fluorescence, 18-24 h, cells fed with added oleic acid; cell number change: measured here: cell count max response; series mostly up to 46.1 µM
Procedure, shortened: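 Drosophila S3 cells loaded with oleic acid (400 uM, as added) and compounds at several concentrations; lipid droplets imaged by 488-nm laser-scanning cytometry, 500–530 nm intensity and object ratio to cell channel. Percent activity normalized to 20 uM Triacsin C.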
Potency is the fitted concentration of half-maximal effect.

Compound | Potency | cell number change [%] | lipid storage change, negative = inhibition
Cc1ccc(S(=O)(=O)N(C)C)cc1NC(=O)c1cncc(Br)c1 | 8.2 µM (active) | -18 | –
CCc1ccc(N2C(=O)C3NN=C(C(=O)OCc4ccccc4)C3C2=O)cc1 (stereo not drawn) | inactive | 22.8 | –
CCOc1ccc2c(c1)C(C)=CC(C)(C)N2S(=O)(=O)c1ccc(C)cc1 | inactive | -19.8 | –
COc1ccc(CCNC(=O)COc2ccc(S(=O)(=O)N3CCOCC3)cc2)cc1 | inactive | – | –
Cc1cc(C)n(C(=O)CCCC(=O)n2nc(C)cc2C)n1 | inactive | -1.02 | –
NS(=O)(=O)c1ccc(CNc2ncnc3sccc23)cc1 | inactive | -15.1 | –
O=C(NCCN1CCCC1)C1CCN(S(=O)(=O)N2CCC3(CC2)OCCO3)CC1 | 29.1 µM (active) | -14.5 | –
COc1ccc(OC)c(NC(=O)c2cc(-c3ccc(C)cc3O)n[nH]2)c1 | inactive | 2.51 | –
CCOC(=O)Cc1cc(=O)n2[nH]c(C)c(-c3ccc(Cl)cc3)c2n1 | inactive | -27.5 | –
CCOC(=O)c1cccc(NC(=O)CNC(=O)C2CCCCC2)c1 | inactive | 12.1 | –
CC(C)(C)c1ccc(C(=O)NCC(=O)N2CCCC2)cc1 | inactive | 12.2 | –
O=C(NCCO)c1cc2c([nH]c3ccccc32)c(-c2ccccc2)n1 | inactive | -12.4 | –
O=C(O)c1cc2nc3c(c(C(F)(F)F)n2n1)CCCC3 | inactive | -17.1 | –
Cc1ccc(O)c(NC(=O)C2=CC(c3cccs3)=NS(=O)(=O)N2C)c1 | inactive | -6.05 | –
O=C(Cn1c(=O)c2cccn2c2ccccc21)NCCc1ccc(Cl)cc1 | inactive | 23.3 | –
CCOC(=O)CSc1nc(=O)n2ccccc2n1 | inactive | -9.97 | –
COC(=O)c1ccc(-c2noc(CN3C[C@H]4CC[C@H]3C4)n2)cc1 | inactive | -0.0392 | –
O=C(Nc1ccccc1Cl)Nc1ccccc1Cl | inactive | -0.979 | –
Cc1cc(-n2c(C)cc(C(=O)COc3ccc([N+](=O)[O-])cc3)c2C)no1 | – | -1.97 | -9.66% [at 9.22 µM] (inactive)
Cc1cc(NC(=O)CCC(=O)N(CC(=O)NCC2CCCO2)c2ccccc2C)no1 (stereo not drawn) | inactive | 5.33 | –
Fc1cccc(NC(=S)N2CCc3ccccc32)c1 | inactive | -4.05 | –
C=CCOc1cccc(C2C(C(=O)c3ccco3)=C(O)C(=O)N2Cc2cccnc2)c1 (stereo not drawn) | inactive | 4.96 | –
CCCCN1C(=O)NC(NC(=O)C2CC2)(C(F)(F)F)C1=O (stereo not drawn) | inactive | 15 | –

Compound | Potency | cell number change [%] | lipid storage change, negative = inhibition
O=C(Nc1cc(Cl)ccc1-n1cncn1)c1ccc([N+](=O)[O-])o1 | inactive | 8.28 | –
O=C(Nc1ccccc1F)C1COc2ccccc2O1 (stereo not drawn) | inactive | – | –
O=C(CC(=O)N/N=C/c1ccc(Cl)cc1Cl)NCc1ccccc1 | inactive | -3.68 | –
CNc1snc(C)c1C(=O)OCC(=O)N(C)Cc1ccccc1 | 14.6 µM (active) | -17.1 | –
CCOC(=O)/C(C#N)=C(/C)c1ccc(OC)cc1 | inactive | – | –
COc1ccc(C(=O)NCCCc2ccccc2)cc1OC | inactive | -16.4 | –
O=C1C=Cc2ccccc2/C1=C/c1[nH]c(=O)[nH]c1O | inactive | 1.79 | –
COc1ccc(-c2c3c(=O)n(C)c(=O)n(C)c3cn2-c2ccccc2O)cc1 | inactive | 9.81 | –
Cc1cccc(NC(=O)c2c(C)nc3ccccn23)c1 | inactive | 6.85 | –
COc1ccc(CN2CCOCCOCCN(Cc3ccc(OC)cc3)CCOCCOCC2)cc1 | inactive | 16 | –
c1coc(C2Nc3cccc4cccc(c34)N2)c1 | inactive | -0.664 | –
N=c1oc2ccccc2cc1C(=O)Nc1ccccc1 | inactive | 8.78 | –
COc1cc(/C=N/NC(=O)c2ccc(CN3c4cccc5cccc(c45)S3(=O)=O)cc2)cc(OC)c1O | inactive | -26.4 | –
O=C(CSc1nccc(=O)[nH]1)Nc1ccc(N2CCOCC2)cc1 | inactive | 4.96 | –
Clc1ccccc1-c1ncnc2ccc(Br)cc12 | inactive | -18.5 | –
O=C(c1cccc(Br)c1)N1CCCc2ccccc21 | 0.82 µM (active) | -21.4 | –
O=C(NCc1cccnc1)c1ccc(Cl)c(S(=O)(=O)N2CCOCC2)c1 | inactive | -4.25 | –
COc1ccccc1C1=CC(=O)C[C@H](c2ccc(Cl)cc2)C1 | inactive | -15.5 | –
Cc1ccc(NS(=O)(=O)N(C)C)cc1 | inactive | – | –
CCC1CN(C(=O)N2CCC(C(=O)NCc3ccc(C)o3)CC2)c2ccccc2O1 (stereo not drawn) | inactive | – | –
CC(=O)NC(c1cccs1)c1cc(Br)c2cccnc2c1O (stereo not drawn) | inactive | 16.4 | –
COc1cccc(CNC(=O)CN(C)S(=O)(=O)c2ccc3c(c2)c(=O)n(C)c(=O)n3C)c1 | inactive | -15.3 | –
Cc1cc(C)c(S(=O)(=O)N2CCN(S(=O)(=O)N3CCOCC3)CC2)c(C)c1 | inactive | 9.13 | –

Compound | Potency | cell number change [%] | lipid storage change, negative = inhibition
C=CCn1c(SC(C)CC)nc(O)cc1=O (stereo not drawn) | inactive | – | –
O=C1/C(=C/c2cccs2)SC(=S)N1CCCC(=O)N(CCO)c1ccccc1 | inactive | 6.09 | –
COC(=O)c1cc(OC)c(OC)c(OC)c1N | inactive | 7.54 | –
O=C(OCCOCCN=C1NS(=O)(=O)c2ccccc21)c1ccc(F)cc1 | 1.64 µM (active) | 13.2 | –
O=C(c1ccccc1)N1CCN(CC(O)COc2ccc(Br)cc2)CC1 (stereo not drawn) | inactive | – | –
CS(=O)(=O)Nc1ccc(C(=O)NC2CCCC2)cc1 | 2.91 µM (active) | -0.712 | –
COc1ccc(C(=O)CSc2nnc(C3CC3)n2N)cc1 | inactive | -1.83 | –
COC(=O)C1=C(C)N(C2CCCC2)C(=O)C1(NC(C)=O)C(F)(F)F (stereo not drawn) | inactive | – | –
COc1ccc(CN(C)S(=O)(=O)c2nnc(NC(=O)c3cccc(F)c3)s2)cc1 | inactive | – | –
N#C/C(=C/c1ccc(OCc2ccc(C(=O)O)cc2)cc1)C(=O)Nc1ccccc1 | inactive | 14.9 | –
CCC1CN(C(=O)N2CCC(C(=O)NCc3ccc(OC)cc3OC)CC2)c2ccccc2O1 (stereo not drawn) | inactive | 4.13 | –
O=C(OCC(=O)N1CCCC1)c1c(Cl)ccc(Cl)c1Cl | 2.91 µM (active) | 9.01 | –
O=C(CCC(=O)N1CCOc2ccccc21)Nc1cc(F)ccc1F | inactive | -2.02 | –
CC1CN(Cc2cc(=O)oc3cc(O)c(Cl)cc23)CC(C)O1 (stereo not drawn) | 1.64 µM (active) | -11.3 | –
CC(=O)Nc1ccc(S(=O)(=O)Nc2nnc(C3CCCCC3)s2)cc1 | 3.66 µM (active) | 6.53 | –
CCOC(=O)c1cc(-c2ccccc2)nn1Cc1cc(CC)no1 | inactive | -20.2 | –
NC(=O)C1CCN(C(=O)CSc2nc3ccccc3s2)CC1 | 16.4 µM (active) | 5.89 | –
Cc1ccc(NC(=O)C(=O)NCCc2c[nH]c3ccccc23)cc1C | – | 15 | 3.29% [at 9.22 µM] (inactive)
O=C(CC1C(=O)NCCN1Cc1cccc(C(F)(F)F)c1)NC1CCCCCC1 (stereo not drawn) | 5.17 µM (active) | 13.5 | –
COc1ccc(C(=O)N/C(=C\c2cn(C)c3ccccc23)C(=O)N2CCOCC2)cc1 | inactive | 8.73 | –
COc1ccc(NC(=O)c2oc3ccccc3c2CSC)cn1 | 23.1 µM (active) | 1.61 | –
CCOc1ccc(-c2cc(CCCC(=O)NCc3ccco3)no2)cc1 | inactive | 7.38 | –
O=C(CSc1nc2ccccc2c(=O)n1-c1ccc(F)cc1)NC1CCS(=O)(=O)C1 (stereo not drawn) | inactive | – | –

Compound | Potency | cell number change [%] | lipid storage change, negative = inhibition
CCOC(=O)CCn1cc(F)c(=O)n(Cc2ccccc2)c1=O | inactive | 12.1 | –
O=C(COc1ccc(Cl)cc1Cl)N/N=C/c1ccc(OC2OC(CO)C(O)C(O)C2O)cc1 (stereo not drawn) | inactive | 14.9 | –
CCCCN(C(=O)c1ccccc1F)c1c(N)n(CCC)c(=O)[nH]c1=O | inactive | 28.6 | –
N#Cc1ncc(Cc2ccccc2)nc1C#N | 7.31 µM (active) | -22.9 | –
Cc1ccc(C)c(OCCC(=O)OCC(=O)Nc2cccc(S(=O)(=O)N3CCCC3)c2)c1 | inactive | 13 | –
Cc1cccc(C2NC(c3cccc(C)c3)C([N+](=O)[O-])C(C)(C)C2[N+](=O)[O-])c1 (stereo not drawn) | 5.17 µM (active) | 3.3 | –
CCOCCn1c(N2CCCC2)nc2c1c(=O)n(C)c(=O)n2C | inactive | -1.35 | –
CC(=O)Nc1ccc(S(=O)(=O)Nc2nnc(CC(C)(C)C)s2)cc1 | inactive | 0.722 | –
Cc1c(C(=O)O)sc2nc(/C=C/c3cccc(O)c3)[nH]c(=O)c12 | inactive | 5.19 | –
COc1ccc(OCCCn2ccnc2)cc1 | inactive | -3.82 | –
COc1ccc(/C=C/C(=O)NC(C)CCc2ccccc2)cc1OC (stereo not drawn) | inactive | 0.149 | –
CCOC(=O)c1c(NC(=O)C2CC=CCC2C(=O)O)sc(C)c1CC (stereo not drawn) | inactive | 12.8 | –
CC(C)c1ccc(NC(=O)C(c2ccccc2)N2CCN(C(=O)c3ccco3)CC2)cc1 (stereo not drawn) | 20.6 µM (active) | -35.1 | –
COc1ccc(N2CCN(c3nc(Cl)nc(N4CCOCC4)n3)CC2)cc1 | inactive | -11.2 | –
O=[N+]([O-])c1ccc(-c2nc(-c3cccs3)c(-c3cccs3)[nH]2)cc1 | 23.1 µM (active) | 7.44 | –
CC(C)(C)c1ccc(-n2ncc3c2CCCC3NC(=O)CCCn2cncn2)cc1 (stereo not drawn) | inactive | 14.9 | –
COc1ccc(OC)c(/C=C/C(=O)N2C(=O)c3cccc(N)c3C2=O)c1 | 16.4 µM (active) | 10.9 | –
COc1ccccc1NC(=O)N1CCCC1 | inactive | 1.33 | –
O=C(CSc1ccc(Cl)cc1)Nc1ncccn1 | inactive | 8.97 | –
Cc1cc(OCC(=O)NCc2ccncc2)c2c(C)c(C)c(=O)oc2c1 | inactive | 8.73 | –
Cc1cccc(/N=C/c2nc(-c3ccccc3Br)oc2O)n1 | inactive | 18.5 | –
O=C(NCCN1C(=O)S/C(=C\c2ccc(Cl)c(Cl)c2)C1=O)C1COc2ccccc2O1 (stereo not drawn) | inactive | – | –
N#CC(C(=O)NC1CCCCC1)=C1CCCCC1 | inactive | 0.427 | –
